Values joined by “and” are separate entries in the source; they are usually repeats but may differ in a detail not shown here. Equal values may be shown once. Among all 5,500 compounds or so, about 2,000 (36%) were called active. Roughly 18% stayed inconclusive and do not appear here. No stated cut-off is given here; in the data, active means normalized growth mostly below about 0.91 (no sharp cut-off); inconclusive means no clear call, values can overlap the other calls; inactive means mostly above about 0.92. The list shows a part of the results.
Assay: chemical genetic growth profiling, strain panel (AID 1159580);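 further: tested at 20 µM; growth read once vehicle control cultures reached saturation at 30 °C; 1 = growth at the plate median or of vehicle wells; lower values mean less growth of the strain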
Conditions: growth OD
[1] = S. cerevisiae deletion strains, locus YAL013W, strain DEP1, hits give low values
[2] = S. cerevisiae deletion strains, locus YAL040C, strain CLN3, hits give low values
[3] = S. cerevisiae deletion strains, locus YCL061C, strain MRC1 (second series), hits give low values
[4] = S. cerevisiae deletion strains, locus YDR150W, strain NUM1, hits give low values
[5] = S. cerevisiae deletion strains, locus YDR363W, strain ESC2, hits give low values
[6] = S. cerevisiae deletion strains, locus YER002W, strain NOP16, hits give low values
[7] = S. cerevisiae deletion strains, locus YGR229C, strain SMI1, hits give low values
[8] = S. cerevisiae deletion strains, locus YHR030C, strain SLT2, hits give low values
[9] = S. cerevisiae deletion strains, locus YHR079C, strain IRE1, hits give low values
[10] = S. cerevisiae deletion strains, locus YJL095W, strain BCK1, hits give low values
[11] = S. cerevisiae deletion strains, locus YJR066W, strain TOR1, hits give low values
[12] = S. cerevisiae deletion strains, locus YLR113W, strain HOG1, hits give low values
[13] = S. cerevisiae deletion strains, locus YMR307W, strain GAS1, hits give low values
[14] = S. cerevisiae deletion strains, locus YNL175C, strain NOP13, hits give low values
[15] = S. cerevisiae deletion strains, locus YNL183C, strain NPR1, hits give low values
[16] = S. cerevisiae deletion strains, locus YNL197C, strain WHI3, hits give low values
[17] = S. cerevisiae deletion strains, locus YNL224C, strain SQS1, hits give low values
[18] = S. cerevisiae deletion strains, locus YOR083W, strain WHI5 (second series), hits give low values
[19] = S. cerevisiae deletion strains, locus YOR231W, strain MKK1, hits give low values
[20] = S. cerevisiae deletion strains, locus YPL055C, strain LGE1, hits give low values
[21] = S. cerevisiae deletion strains, locus YPL256C, strain CLN2, hits give low values

Measured: normalized growth

C[N+](C)(C)CCCCCC[N+](C)(C)C
inactive: [1] 1.01 | [2] 0.978 and 0.988 | S. cerevisiae deletion strains, locus YBR021W, strain FUR4, hits give low values 0.997 | S. cerevisiae deletion strains, locus YBR229C, strain ROT2, hits give low values 0.995 | S. cerevisiae deletion strains, locus YCL029C, strain bik1, hits give low values 0.988 | [3] 1.01 and 1 | S. cerevisiae deletion strains, locus YDL035C, strain GPR1, hits give low values 1 | S. cerevisiae deletion strains, locus YDL074C, strain BRE1, hits give low values 1.07 | S. cerevisiae deletion strains, locus YDL101C, strain DUN1, hits give low values 0.993 | S. cerevisiae deletion strains, locus YDL134C, strain PPH21, hits give low values 0.98 | S. cerevisiae deletion strains, locus YDL185W, strain tfp1, hits give low values 0.984 | S. cerevisiae deletion strains, locus YDL192W, strain arf1, hits give low values 0.98 | S. cerevisiae deletion strains, locus YDR101C, strain arx1, hits give low values 1.03 | [4] 1 and 0.998 | S. cerevisiae deletion strains, locus YDR162C, strain NBP2, hits give low values 0.985 | S. cerevisiae deletion strains, locus YDR318W, strain mcm21, hits give low values 0.984 | [5] 1.01 and 0.998 | S. cerevisiae deletion strains, locus YDR388W, hits give low values 0.982 | S. cerevisiae deletion strains, locus YDR502C, strain sam2, hits give low values 0.985 | S. cerevisiae deletion strains, locus YEL061C, strain CIN8, hits give low values 0.993 | [6] 1.03 and 1 | S. cerevisiae deletion strains, locus YER110C, hits give low values 0.979 | S. cerevisiae deletion strains, locus YER155C, strain BEM2, hits give low values 0.998 | S. cerevisiae deletion strains, locus YER167W, strain BCK2, hits give low values 0.994 | S. cerevisiae deletion strains, locus YGL078C, strain dbp3, hits give low values 0.981 | S. cerevisiae deletion strains, locus YGL086W, strain mad1, hits give low values 1.02 | S. cerevisiae deletion strains, locus YGL248W, strain PDE1, hits give low values 1 | S. cerevisiae deletion strains, locus YGR078C, strain PAC10, hits give low values 1.03 and 0.99 | S. cerevisiae deletion strains, locus YGR135W, strain pre9, hits give low values 0.95 | [7] 0.99 | S. cerevisiae deletion strains, locus YGR252W, strain gcn5, hits give low values 0.948 | [8] 0.987 and 1.05 | S. cerevisiae deletion strains, locus YHR079C, strain IRE1 (second series), hits give low values 0.993 | [9] 1.04 | S. cerevisiae deletion strains, locus YHR094C, strain hxt1, hits give low values 0.987 | S. cerevisiae deletion strains, locus YHR129C, strain ARP1, hits give low values 0.988 | S. cerevisiae deletion strains, locus YHR200W, strain rpn10, hits give low values 0.989 | S. cerevisiae deletion strains, locus YIL066C, strain RNR3, hits give low values 0.994 | S. cerevisiae deletion strains, locus YIL073C, strain SPO22, hits give low values 0.953 | S. cerevisiae deletion strains, locus YIL125W, strain kgd1, hits give low values 1 | S. cerevisiae deletion strains, locus YIR030C, strain dcg1, hits give low values 0.985 | [10] 1 and 1.05 | S. cerevisiae deletion strains, locus YJL134W, strain LCB3, hits give low values 0.989 | S. cerevisiae deletion strains, locus YJL168C, strain set2, hits give low values 1 | S. cerevisiae deletion strains, locus YJL187C, strain SWE1 (second series), hits give low values 0.999 | S. cerevisiae deletion strains, locus YJR043C, strain POL32, hits give low values 1 | [11] 0.96 | S. cerevisiae deletion strains, locus YJR075W, strain HOC1, hits give low values 0.998 and 1.01 | S. cerevisiae deletion strains, locus YKL009W, strain mrt4, hits give low values 0.99 | S. cerevisiae deletion strains, locus YKL068W, hits give low values 0.988 | S. cerevisiae deletion strains, locus YKL085W, strain MDH1 (second series), hits give low values 0.998 | S. cerevisiae deletion strains, locus YKL085W, strain MDH1, hits give low values 0.998 | S. cerevisiae deletion strains, locus YKL190W, strain CNB1, hits give low values 1.01 | S. cerevisiae deletion strains, locus YKR001C, strain vps1, hits give low values 1 | S. cerevisiae deletion strains, locus YLR039C, strain RIC1, hits give low values 1 | S. cerevisiae deletion strains, locus YLR058C, strain SHM2, hits give low values 0.987 | S. cerevisiae deletion strains, locus YLR102C, strain apc9, hits give low values 0.987 | [12] 1.1 | S. cerevisiae deletion strains, locus YLR262C, strain YPT6, hits give low values 0.97 | S. cerevisiae deletion strains, locus YLR268W, strain sec22, hits give low values 0.99 | S. cerevisiae deletion strains, locus YLR330W, strain CHS5, hits give low values 0.99 | S. cerevisiae deletion strains, locus YLR342W, strain FKS1 (second series), hits give low values 0.976 | S. cerevisiae deletion strains, locus YLR371W, strain rom2, hits give low values 0.988 | S. cerevisiae deletion strains, locus YLR418C, strain cdc73, hits give low values 0.946 | S. cerevisiae deletion strains, locus YML016C, strain PPZ1, hits give low values 0.99 | S. cerevisiae deletion strains, locus YML032C, strain rad52, hits give low values 1 | S. cerevisiae deletion strains, locus YML124C, strain tub3, hits give low values 0.995 | S. cerevisiae deletion strains, locus YMR078C, strain ctf18, hits give low values 0.983 | S. cerevisiae deletion strains, locus YMR223W, strain ubp8, hits give low values 0.964 | S. cerevisiae deletion strains, locus YMR263W, strain SAP30, hits give low values 1.01 and 0.998 | [13] 0.96 and 1.01 | S. cerevisiae deletion strains, locus YNL067W, strain RPL9B, hits give low values 1.01 | S. cerevisiae deletion strains, locus YNL128W, strain TEP1, hits give low values 0.992 and 1.01 | S. cerevisiae deletion strains, locus YNL153C, strain GIM3, hits give low values 1.03 and 1.01 | [14] 0.99 and 1.02 | [15] 1.01 | [16] 0.999 and 1.02 | [17] 0.994 and 1.04 | S. cerevisiae deletion strains, locus YNL233W, strain BNI4, hits give low values 1.01 | S. cerevisiae deletion strains, locus YNL250W, strain rad50, hits give low values 0.957 | S. cerevisiae deletion strains, locus YNL271C, strain bni1, hits give low values 0.984 | S. cerevisiae deletion strains, locus YNL298W, strain CLA4, hits give low values 0.981 | S. cerevisiae deletion strains, locus YNL307C, strain MCK1, hits give low values 0.985 | S. cerevisiae deletion strains, locus YNL322C, strain KRE1, hits give low values 0.998 and 0.995 | S. cerevisiae deletion strains, locus YNR052C, strain pop2, hits give low values 0.987 | S. cerevisiae deletion strains, locus YOL006C, strain TOP1, hits give low values 1.06 | S. cerevisiae deletion strains, locus YOL012C, strain htz1 1.51 | S. cerevisiae deletion strains, locus YOL147C, strain pex11, hits give low values 0.99 | S. cerevisiae deletion strains, locus YOR061W, strain CKA2, hits give low values 0.995 | S. cerevisiae deletion strains, locus YOR069W, strain VPS5, hits give low values 0.987 | [18] 0.968 and 0.999 | S. cerevisiae deletion strains, locus YOR136W, strain idh2, hits give low values 0.994 | S. cerevisiae deletion strains, locus YOR144C, strain elg1, hits give low values 0.993 | S. cerevisiae deletion strains, locus YOR184W, strain ser1, hits give low values 0.988 | [19] 1.09 | S. cerevisiae deletion strains, locus YOR316C, strain cot1, hits give low values 0.988 | [20] 1.04 | [21] 1.05 | S. cerevisiae deletion strains, locus YPR119W, strain clb2, hits give low values 0.997 | S. cerevisiae deletion strains, locus YPR141C, strain kar3, hits give low values 0.98 | S. cerevisiae deletion strains, locus YPR163C, strain tif3, hits give low values 1.01 | S. cerevisiae deletion strains, locus YPR167C, strain met16, hits give low values 0.983 | S. cerevisiae deletion strains, strain wtn01, hits give low values 0.982 | S. cerevisiae strains, strain wild type, hits give low values 0.995

C[N+](C)(C)CCCCCCCCCC[N+](C)(C)C
inactive: [1] 1 | [2] 1 | [3] 1 | [4] 0.989 | [5] 1.02 | [6] 0.995 | [7] 1.04 | [8] 0.973 | [9] 1.01 | [10] 1 | [11] 0.963 | [12] 1.01 | [13] 0.998 | [14] 1.01 | [15] 0.948 | [16] 1.03 | [17] 0.983 | [18] 0.95 | [19] 0.995 | [20] 1.02 | [21] 1.12
